About 64,000 (15%) of roughly 420,000 compounds were called active. Another 27% or so got no clear call; they are omitted. The call rests on the fitted dose curve; in most records, active means well fitted inhibition curve with a large enough effect; inconclusive means small, poorly fitted or top-dose-only effect; inactive means flat fitted curve, though single readings scatter. A selection follows. Entries that show only a call come without a potency.
Assay: qHTS for Inhibitors of human tyrosyl-DNA phosphodiesterase 1 (TDP1): qHTS in cells in absence of CPT; further: nearly all actives have a fitted effect of over 55% in size
Details: DT40 Tdp1-/- hTDP1 cells, no CPT, ATP luminescence, 48 h; activity change, negative = growth inhibition: at 46.2 µM (top of the series)
Method in brief: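 Cells were dispensed at 400 per well, compounds added by pin tool, plates incubated ≥48 hr at 37 °C, then CellTiter-Glo added for 30 min at room temperature before luminescence reading. Line: DT40 Tdp1-/- complemented with hTDP1; camptothecin omitted.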
Potency means the concentration at half of the fitted maximal effect.

Row | Structure (SMILES) | Potency
1 | O=c1cc(CSc2ccc(Cl)cc2)nc(N2CCOCC2)[nH]1 | inactive
2 | FC(F)(F)c1cc(-c2ccco2)nc(N2CCOCC2)n1 | inactive
3 | COc1ccc(C(C)(O)c2nc(-c3ccc(C)c(C)c3)cs2)cc1 (stereo not drawn) | 18.4 µM (active)
4 | Cc1cc(=O)n2nc(N3CCC(C(=O)Nc4c(F)c(F)c(F)c(F)c4F)CC3)sc2n1 | inactive
5 | O=C(CCl)N(Cc1cccc([N+](=O)[O-])c1)c1cccc(Cl)c1 | 4.11 µM (active)
6 | C#CCCCCCCCCCCCCCCCC(=O)O | inactive
7 | CC(=O)c1ccc(Cc2ncc(C(F)(F)F)cc2Cl)s1 | inactive
8 | C/C(O)=C\c1nc(=O)c2c(C)cc(C)nc2n1-c1ccccc1 | inactive
9 | OC(c1ccccc1)c1nccn1Cc1ccccc1 (stereo not drawn) | inactive
10 | CCc1nn(CC(=O)Nc2cccc(C)c2C)c(=O)c2cc3sccc3n12 | inactive
11 | CC(=O)OCC(C)n1c(=O)c2ccccc2n1C(C)=O (stereo not drawn) | inactive
12 | CC(Oc1ccccc1)C(=O)N[C@@H]1C(=O)N2[C@@H]1SC(C)(C)[C@@H]2C(=O)O (stereo partly drawn) | inactive
13 | S=c1nccc(-c2cc(Cl)sc2Cl)[nH]1 | inactive
14 | CCOC(=O)c1ccccc1OC(=O)Oc1ccccc1C(=O)OCC | inactive
15 | C(=C\c1ccccc1)/CSc1nnc(-c2cccnc2)n1Cc1ccco1 | inactive
16 | Cn1nc(-c2ccccc2)c(CSc2cccc(Cl)c2)c1Cl | 18.4 µM (active)
17 | COc1ccc2[nH]c3c(c2c1)CCN1C(=O)C(CC(=O)NCCc2ccccn2)C[C@H](C(=O)N2CCOCC2)[C@@]31C (stereo partly drawn) | inactive
18 | Cc1ccc(OCC(=O)Nc2nnc(-c3ccco3)s2)cc1 | inactive
19 | CC(C)C[C@H](NC(=O)[C@@H]1O[C@H]1C(=O)O)C(=O)NCCCCN=C(N)N | inactive
20 | Cc1nc2cc(S(=O)(=O)C(F)(F)F)ccc2s1 | inactive
21 | Nc1nc(SCC(=O)Nc2ccc(Cl)c([N+](=O)[O-])c2)n[nH]1 | inactive

Row | Structure (SMILES) | Potency
22 | CCOC(=O)C1CCN(C(=O)C2CCN(S(=O)(=O)N3CCCC3)CC2)CC1 | inactive
23 | COc1ccc(NC(=O)NC(C)c2c(-n3cccc3)sc(C)c2C)cc1OC (stereo not drawn) | 16.4 µM (active)
24 | CC(NC(=S)Nc1ccc(OC(F)F)cc1)c1ccc(F)cc1 (stereo not drawn) | 16.4 µM (active)
25 | O=C(O)CSc1c2c(nc3cc(C(=O)Nc4cccc(C(F)(F)F)c4)ccc13)CCCC2 | inactive
26 | CC(=O)c1cccc(NC(=O)CSc2nc3c(c(=O)[nH]2)CCC3)c1 | inactive
27 | Cc1ccc(N/C(N)=N/c2nc(C(F)(F)F)cc(C(F)(F)F)n2)cc1 | inactive
28 | Cc1ccccc1NC(=O)NC1(C(=O)N2CCCC2)CCCCC1 | inactive
29 | Cc1ccc(S(=O)(=O)C2(S(=O)(=O)c3ccc(C)cc3)CCCC2)cc1 | 6.51 µM (active)
30 | CCN(CC)CCn1c2ccc(Cl)cc2c2nc(C)sc21 | 23.1 µM (active)
31 | c1cnc(N2CCN(c3ccc4ccccc4n3)CC2)nc1 | 18.4 µM (active)
32 | O=C(O)CCC(=O)N(Cc1ccccc1)Cc1ccccc1 | inactive
33 | CC(C)CN(C(=O)CSc1ncnc2sccc12)C1CCS(=O)(=O)C1 (stereo not drawn) | inactive
34 | CCOc1ccc2[nH]c(=O)c(CN(CCCO)S(=O)(=O)c3ccc(F)cc3)cc2c1 | 16.4 µM (active)
35 | CC(=O)c1cccc(CN2CCC(CO)(Cc3ccccc3)CC2)c1 | inactive
36 | COc1ccccc1N(CC(=O)N/N=C(\C)c1ccccc1O)S(=O)(=O)c1ccc(C)cc1 | 1.64 µM (active)
37 | Cn1c(=O)c(=O)n(C)c2cc(NC(=O)c3ccccc3Br)ccc21 | inactive
38 | C=CCn1c(SCC(=O)NCC2CCCO2)nc2sc(C)c(C)c2c1=O (stereo not drawn) | inactive
39 | Cc1noc(C)c1S(=O)(=O)N(C)C[C@H]1Oc2c(NC(=O)Nc3ccc4c(c3)OCO4)cccc2C(=O)N([C@H](C)CO)C[C@@H]1C | inactive
40 | CCOC(=O)c1c(NC(=O)Cc2coc3ccc(CC)cc23)sc2c1CCC2 | inactive
41 | NC(=O)C1CCN(C(=O)c2ccc(C(F)(F)F)cc2)CC1 | inactive
42 | COc1ccc(NC(=O)c2cnc(NS(=O)(=O)c3ccccc3)nc2)cc1 | inactive

Row | Structure (SMILES) | Potency
43 | O=c1[nH][nH]c(=O)c2cc(N3CCCC3)ccc12 | inactive
44 | Cc1ccc(NS(=O)(=O)c2c(C)[nH]c(C)c2C(=O)N2CCCCC2)c(C)c1 | inactive
45 | COc1ccccc1-n1c(-c2cc(-c3ccco3)[nH]n2)n[nH]c1=S | inactive
46 | CSCCC(NC(=O)COc1ccccc1)C(=O)N(C)CC(=O)Nc1ccc(C)cc1 (stereo not drawn) | inactive
47 | CC(=O)N1C(=O)C2(Nc3ccccc3N2)c2ccccc21 | inactive
48 | CCOC(=O)c1cc2c(nc1NC(=S)Nc1ccccc1)CC(C)(CC)OC2 (stereo not drawn) | inactive
49 | Cc1ccc(S(=O)(=O)N2CC(O)C[C@H]2C(=O)OCC(=O)Nc2ccc(N3CCOCC3)cc2)cc1C (stereo partly drawn) | inactive
50 | CC1CCCC(NC(=O)c2cc(S(=O)(=O)N3CCCCC3)ccc2Cl)C1C (stereo not drawn) | 25.9 µM (active)
51 | Cn1c(=O)c(=O)n(C)c2cc(S(=O)(=O)NCCN3CCN(c4ccccc4F)CC3)ccc21 | inactive
52 | O=C1c2oc3ccccc3c(=O)c2C(c2cccc(O)c2)N1c1ccccn1 (stereo not drawn) | 20.6 µM (active)
53 | CCOC(=O)C1=NN(c2ccc(Cl)cc2)/C(=C/C2=NCCc3cc(OC)c(OC)cc32)S1 | inactive
54 | Cc1nc(-c2ccc(Cl)cc2)sc1C1(C)CC(c2ccc(Br)cc2)=NO1 (stereo not drawn) | inactive
55 | CCC(=O)c1ccc(OCC(O)Cn2nc(C)c(C(C)=O)c2C)cc1 (stereo not drawn) | inactive
56 | O=C(COc1ccc(Cl)cc1)Nc1ccc2oc(=O)ccc2c1 | inactive
57 | COC(=O)c1cc(NC(=O)CN2CCC(C(N)=O)(N3CCCCC3)CC2)cc(C(=O)OC)c1 | inactive
58 | O=C(c1ccccc1F)N1CCN(S(=O)(=O)c2ccc(Br)cc2)CC1 | inactive
59 | O=C(Nc1cc(S(=O)(=O)Nc2ccc(Cl)cc2)ccc1O)c1ccc(F)cc1F | 13 µM (active)
60 | O=C(O)CC12CC3CC(C1)CC(n1ncc(NCc4ccc(F)cc4)c(Cl)c1=O)(C3)C2 | inactive
61 | COc1cc2nc(N3CCCN(C)CC3)nc(NC(C)C)c2cc1OC | 12.6 µM (active)
62 | COc1ccc(NC(=O)NCc2ccc3c(c2)OCO3)c(OC)c1 | inactive
63 | CCOC(=O)Cc1cccc(-c2cc(CCCCCCc3ccc(O[C@H]4O[C@H](COC(C)=O)[C@@H](OC(C)=O)[C@H](OC(C)=O)[C@@H]4OC(C)=O)c(-c4cccc(CC(=O)OCC)c4)c3)ccc2O[C@H]2O[C@H](COC(C)=O)[C@@H](OC(C)=O)[C@H](OC(C)=O)[C@@H]2OC(C)=O)c1 | inactive
